Common to all, as to design: scale not given: direction of the effect not stated beside the values
Test [1] deals with Protein translocase subunit SecA (Escherichia coli (strain K12)) (UniProt P10408). The test is described as follows: Assay to Identify E. coli SecA ATPase Inhibitors. It is filed as functional. The note with it: 30 µM.
For test [2], the target named is T1, Ubiquitin-activating enzyme e1, putative (Leishmania donovani (strain BPK282A1)) (UniProt E9BSI1).
T1 sequence (whole entry): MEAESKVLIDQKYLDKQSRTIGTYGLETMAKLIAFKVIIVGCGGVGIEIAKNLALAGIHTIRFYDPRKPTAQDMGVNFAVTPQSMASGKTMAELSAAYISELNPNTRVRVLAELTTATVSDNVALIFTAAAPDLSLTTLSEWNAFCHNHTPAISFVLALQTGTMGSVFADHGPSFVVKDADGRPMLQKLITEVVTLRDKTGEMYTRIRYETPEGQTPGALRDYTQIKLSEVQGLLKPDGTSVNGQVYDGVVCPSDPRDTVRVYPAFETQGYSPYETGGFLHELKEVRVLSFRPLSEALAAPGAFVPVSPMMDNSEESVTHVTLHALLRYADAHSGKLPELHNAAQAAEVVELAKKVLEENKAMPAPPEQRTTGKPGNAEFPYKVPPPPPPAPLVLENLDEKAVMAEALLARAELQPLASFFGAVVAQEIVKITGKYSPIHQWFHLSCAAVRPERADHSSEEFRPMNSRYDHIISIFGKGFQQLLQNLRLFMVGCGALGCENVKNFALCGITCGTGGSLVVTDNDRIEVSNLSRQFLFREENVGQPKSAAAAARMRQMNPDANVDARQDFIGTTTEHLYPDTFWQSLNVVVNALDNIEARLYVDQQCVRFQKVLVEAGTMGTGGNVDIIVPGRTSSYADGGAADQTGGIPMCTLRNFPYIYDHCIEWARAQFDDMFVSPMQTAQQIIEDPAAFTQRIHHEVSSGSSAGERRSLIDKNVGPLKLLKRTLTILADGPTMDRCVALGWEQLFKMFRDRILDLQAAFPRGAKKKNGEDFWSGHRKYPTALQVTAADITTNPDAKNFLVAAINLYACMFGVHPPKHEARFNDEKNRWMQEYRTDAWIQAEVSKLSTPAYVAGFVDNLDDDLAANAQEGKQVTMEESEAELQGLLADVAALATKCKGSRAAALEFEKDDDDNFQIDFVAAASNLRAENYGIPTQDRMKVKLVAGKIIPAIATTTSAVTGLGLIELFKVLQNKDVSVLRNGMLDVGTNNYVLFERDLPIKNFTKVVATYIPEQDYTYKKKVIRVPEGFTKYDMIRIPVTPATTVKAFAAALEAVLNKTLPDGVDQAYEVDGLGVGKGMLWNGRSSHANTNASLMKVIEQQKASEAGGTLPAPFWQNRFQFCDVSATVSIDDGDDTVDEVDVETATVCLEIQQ
The test is described as follows: Leishmania donovani Ubiquitin Activating Enzyme (LdE1). It is filed as functional. The note with it: 30 µM.

Test [3] has as its target AMP-activated protein kinase, AMPK (Homo sapiens) (UniProt P54646+O43741+P54619+Q9UGJ0+Q9Y478+Q13131+Q9UGI9). Briefly: AMP-dependent Kinase enzyme assay. An in vitro enzyme assay that detects ADP turnover that is directly proportional to AMPK activity. This uses naive AMPK that is activated during the assay with MK-8722. The format is functional. The note with it: 30 µM.

For test [4], the target named is Sialic acid-binding Ig-like lectin 9 (Homo sapiens) (UniProt Q9Y336). The test is described as follows: Hs-Siglec9 ALPHAscreen SOP 20170721. The note with it: 10 µM.
Sequence of Sialic acid-binding Ig-like lectin 9 (Homo sapiens) (Q9Y336 whole entry): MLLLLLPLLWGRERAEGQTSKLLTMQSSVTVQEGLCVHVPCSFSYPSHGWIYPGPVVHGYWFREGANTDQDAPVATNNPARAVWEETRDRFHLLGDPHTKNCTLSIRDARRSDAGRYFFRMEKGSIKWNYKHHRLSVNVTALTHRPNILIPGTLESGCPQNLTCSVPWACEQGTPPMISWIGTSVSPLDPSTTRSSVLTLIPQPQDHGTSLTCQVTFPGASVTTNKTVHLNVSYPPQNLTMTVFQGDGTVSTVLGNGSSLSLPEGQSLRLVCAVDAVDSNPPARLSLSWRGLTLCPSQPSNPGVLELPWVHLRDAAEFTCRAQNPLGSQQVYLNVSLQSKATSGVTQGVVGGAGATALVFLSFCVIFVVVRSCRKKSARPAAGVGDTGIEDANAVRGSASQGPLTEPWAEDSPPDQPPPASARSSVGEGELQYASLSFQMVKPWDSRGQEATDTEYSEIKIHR
In another test the test system is Trypanosoma cruzi. Briefly: Trypanosoma cruzi phosphomannomutase and mannose-1-phosphate guanylyltransferase assay. It is filed as functional. The note with it: 10 µM.
For test [5], the target named is T2, Arginase-2, mitochondrial (Homo sapiens) (UniProt P78540).
T2 sequence (whole entry): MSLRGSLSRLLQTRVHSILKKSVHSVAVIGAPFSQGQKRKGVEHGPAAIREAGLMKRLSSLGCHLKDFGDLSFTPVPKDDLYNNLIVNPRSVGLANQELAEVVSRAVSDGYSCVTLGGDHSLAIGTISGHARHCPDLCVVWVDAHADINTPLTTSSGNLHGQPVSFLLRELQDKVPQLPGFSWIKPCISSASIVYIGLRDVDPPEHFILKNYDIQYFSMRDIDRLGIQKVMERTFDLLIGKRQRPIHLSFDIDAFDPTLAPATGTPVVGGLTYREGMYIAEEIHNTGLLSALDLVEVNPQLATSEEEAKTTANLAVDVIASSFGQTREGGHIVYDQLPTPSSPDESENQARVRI
Briefly: in vitro enzyme assay to detect the production of urea directly proportional to the activity of Arginase II. Also: in the data most compounds retested in dose-response had high values. The format is functional. The note with it: 33.3 µM.

Test [6] concerns the target T3, Proteasome subunit beta (Trypanosoma cruzi) (UniProt O96673).
T3 sequence (whole entry): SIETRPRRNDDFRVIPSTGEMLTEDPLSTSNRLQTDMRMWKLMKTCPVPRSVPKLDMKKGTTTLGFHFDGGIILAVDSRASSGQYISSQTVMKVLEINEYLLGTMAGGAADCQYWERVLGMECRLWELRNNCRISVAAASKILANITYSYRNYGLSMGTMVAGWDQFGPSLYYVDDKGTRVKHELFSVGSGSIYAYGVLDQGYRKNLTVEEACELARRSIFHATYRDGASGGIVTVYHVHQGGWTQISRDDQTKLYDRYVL
Briefly: Trypanosoma cruzi proteasome chymotrypsin-like activity (TcProtChymo) assay. Also: in the data most compounds retested in dose-response had high values. It is filed as functional. The note with it: 9.37 µM.

A further test is filed under the species Homo sapiens. The test is described as follows: To identify inhibition of the IFN signalling (Jak-Stat) pathway via expression of an eGFP reporter gene under the control of an IFN-stimulated response element (ISRE) containing MxA promoter. The note with it: 30 µM. It is filed as functional.
The target of test [7] is T4, Tyrosyl-tRNA synthetase, putative (Trypanosoma cruzi (strain CL Brener)) (UniProt Q4DSP6).
T4 sequence (whole entry): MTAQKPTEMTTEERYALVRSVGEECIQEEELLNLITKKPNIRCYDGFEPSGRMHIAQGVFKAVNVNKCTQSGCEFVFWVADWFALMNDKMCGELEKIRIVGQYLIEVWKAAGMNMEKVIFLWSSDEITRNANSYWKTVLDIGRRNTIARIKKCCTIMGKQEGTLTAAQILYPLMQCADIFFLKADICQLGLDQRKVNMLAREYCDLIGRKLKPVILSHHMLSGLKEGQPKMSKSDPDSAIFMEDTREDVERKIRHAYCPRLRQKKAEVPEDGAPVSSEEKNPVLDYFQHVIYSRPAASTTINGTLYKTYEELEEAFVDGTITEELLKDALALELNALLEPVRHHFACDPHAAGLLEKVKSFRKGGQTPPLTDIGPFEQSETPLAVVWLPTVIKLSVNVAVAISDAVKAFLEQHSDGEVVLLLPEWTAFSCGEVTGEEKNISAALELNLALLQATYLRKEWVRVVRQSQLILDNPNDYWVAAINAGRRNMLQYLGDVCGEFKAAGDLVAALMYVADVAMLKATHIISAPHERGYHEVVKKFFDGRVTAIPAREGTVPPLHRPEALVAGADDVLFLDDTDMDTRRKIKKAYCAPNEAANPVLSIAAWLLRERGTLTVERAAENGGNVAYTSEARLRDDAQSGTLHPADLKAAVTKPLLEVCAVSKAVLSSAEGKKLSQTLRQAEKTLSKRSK
Briefly: Trypanosoma cruzi tyrosyl tRNA synthetase (TcYRS) _High Tyrosine SOP. Also: in the data most compounds retested in dose-response had high values. It is filed as functional. The note with it: 30 µM.

For test [8], the target named is T4, Tyrosyl-tRNA synthetase, putative (Trypanosoma cruzi (strain CL Brener)). The test is described as follows: Trypanosoma cruzi tyrosyl tRNA synthetase (TcYRS) SOP. The format is functional. The note with it: 30 µM.
Test [9] deals with Chromo domain-containing protein 1 (Saccharomyces cerevisiae (strain ATCC 204508 / S288c) (Baker's yeast)) (UniProt P32657). The test is described as follows: ScCHD-1 Enzyme Inhibition Assay. Also: in the data most compounds retested in dose-response had high values. The format is functional. The note with it: 30 µM.
Sequence of Chromo domain-containing protein 1 (Saccharomyces cerevisiae (strain ATCC 204508 / S288c) (Baker's yeast)) (P32657 whole entry, the tested form may be a part): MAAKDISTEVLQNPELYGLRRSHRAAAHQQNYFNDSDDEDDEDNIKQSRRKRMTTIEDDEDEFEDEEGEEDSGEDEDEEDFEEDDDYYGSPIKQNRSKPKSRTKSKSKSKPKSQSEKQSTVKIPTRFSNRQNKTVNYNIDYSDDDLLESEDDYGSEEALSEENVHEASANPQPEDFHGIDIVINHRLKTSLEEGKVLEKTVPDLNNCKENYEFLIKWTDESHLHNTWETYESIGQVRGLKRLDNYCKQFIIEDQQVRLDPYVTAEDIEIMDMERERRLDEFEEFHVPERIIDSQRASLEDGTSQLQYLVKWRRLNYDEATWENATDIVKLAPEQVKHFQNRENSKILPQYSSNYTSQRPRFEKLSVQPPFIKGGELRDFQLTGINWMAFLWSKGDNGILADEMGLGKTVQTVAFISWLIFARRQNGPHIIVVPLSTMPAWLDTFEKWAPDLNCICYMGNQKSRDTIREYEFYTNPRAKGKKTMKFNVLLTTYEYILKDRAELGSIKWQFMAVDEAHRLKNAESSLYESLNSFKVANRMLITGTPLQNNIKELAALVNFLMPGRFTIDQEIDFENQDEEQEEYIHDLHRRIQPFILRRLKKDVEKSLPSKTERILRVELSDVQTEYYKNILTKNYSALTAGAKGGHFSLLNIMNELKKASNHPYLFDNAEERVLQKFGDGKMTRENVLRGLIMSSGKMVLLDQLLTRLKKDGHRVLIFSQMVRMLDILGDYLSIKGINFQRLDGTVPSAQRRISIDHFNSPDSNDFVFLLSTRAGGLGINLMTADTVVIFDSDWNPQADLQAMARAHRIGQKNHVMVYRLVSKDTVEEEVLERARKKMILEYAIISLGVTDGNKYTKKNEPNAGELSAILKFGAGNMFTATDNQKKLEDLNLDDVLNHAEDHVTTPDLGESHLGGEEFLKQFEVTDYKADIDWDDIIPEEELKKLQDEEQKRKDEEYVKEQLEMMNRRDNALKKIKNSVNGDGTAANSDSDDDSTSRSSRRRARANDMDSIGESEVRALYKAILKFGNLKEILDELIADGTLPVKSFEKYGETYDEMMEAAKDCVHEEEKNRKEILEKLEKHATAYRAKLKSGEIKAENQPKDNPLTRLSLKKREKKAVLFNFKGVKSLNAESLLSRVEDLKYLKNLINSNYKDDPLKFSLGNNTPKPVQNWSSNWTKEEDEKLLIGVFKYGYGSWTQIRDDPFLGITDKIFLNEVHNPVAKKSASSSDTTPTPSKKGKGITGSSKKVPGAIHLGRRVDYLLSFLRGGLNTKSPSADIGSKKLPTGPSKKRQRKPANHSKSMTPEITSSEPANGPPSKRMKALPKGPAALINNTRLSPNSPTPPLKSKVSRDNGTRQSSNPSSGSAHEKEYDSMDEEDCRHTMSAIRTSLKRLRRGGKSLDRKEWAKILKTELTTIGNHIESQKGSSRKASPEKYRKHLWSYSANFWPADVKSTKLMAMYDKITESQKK

For some of these results: Results with a measured potency or affinity are listed apart.

Sequence of Protein translocase subunit SecA (Escherichia coli (strain K12)) (P10408 whole entry): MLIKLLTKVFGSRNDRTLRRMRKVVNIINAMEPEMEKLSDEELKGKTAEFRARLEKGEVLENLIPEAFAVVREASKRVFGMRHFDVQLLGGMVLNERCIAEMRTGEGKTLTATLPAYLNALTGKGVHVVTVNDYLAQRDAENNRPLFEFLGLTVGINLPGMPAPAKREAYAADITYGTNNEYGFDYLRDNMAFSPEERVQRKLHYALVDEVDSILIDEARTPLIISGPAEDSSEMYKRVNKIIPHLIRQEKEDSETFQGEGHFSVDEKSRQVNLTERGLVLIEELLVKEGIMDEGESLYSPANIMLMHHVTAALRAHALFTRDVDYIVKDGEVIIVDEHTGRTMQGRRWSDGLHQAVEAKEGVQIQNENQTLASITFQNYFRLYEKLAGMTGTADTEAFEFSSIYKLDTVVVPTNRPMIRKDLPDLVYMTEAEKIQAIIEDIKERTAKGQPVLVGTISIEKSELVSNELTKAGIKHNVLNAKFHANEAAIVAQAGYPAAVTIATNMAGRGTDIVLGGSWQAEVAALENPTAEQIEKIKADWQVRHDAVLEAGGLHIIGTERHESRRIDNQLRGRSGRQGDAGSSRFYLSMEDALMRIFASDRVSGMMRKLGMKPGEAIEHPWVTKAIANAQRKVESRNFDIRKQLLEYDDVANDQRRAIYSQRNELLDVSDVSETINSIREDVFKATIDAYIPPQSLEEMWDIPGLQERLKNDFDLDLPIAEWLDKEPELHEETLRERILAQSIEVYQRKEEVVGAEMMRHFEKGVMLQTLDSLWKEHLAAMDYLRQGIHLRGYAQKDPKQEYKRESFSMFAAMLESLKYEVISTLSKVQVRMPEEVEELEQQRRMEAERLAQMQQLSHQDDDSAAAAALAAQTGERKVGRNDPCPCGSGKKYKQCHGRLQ

As for `O=C(c1ccoc1)N1CC[C@@H]2O[C@H](COCc3ccccn3)CC[C@@H]21`, the Percent Effect in test [1] is 4.07%; in test [2], 8.11%; in test [3], 2.6%; in test [4], -13.6%; in the test on Trypanosoma cruzi, -3.42%; in test [5] it was 2.87%. Moreover, the Percent Effect in [6] is 21.4%; in the test filed under Homo sapiens it was 7.99%; in test [7] it was 2.16%; in test [8], 10.3%; in test [9], -3.84%.
Take `COCC(=O)N1CC[C@H]2C[C@@H](c3nnc(C4CC4)o3)O[C@@H]2C1`: the Percent Effect in [1] is -5.18%; in test [2], 18.7%; in test [3], -7.93%; in [4], 0.755%; in the test on Trypanosoma cruzi it was 1.74%; in test [5], -57.2%. In addition, the Percent Effect in [6] was 19.5%; in the test filed under Homo sapiens, -2.44%; in [7], 4.17%; in test [8], 17.5%; in test [9], -6.39%.
Take `Cc1ccccc1C(=O)N1CCOC2(CNCCOC2)C1` (stereo unspecified): the Percent Effect is -0.256% in [1]; 2.7% in test [2]; -1.58% in test [3]; 2.44% in test [4]; -2.51% with Trypanosoma cruzi; -1.43% in test [5]. The Percent Effect was 17.8% in test [6]; 11.5% in the test listed under Homo sapiens; 1.59% in test [7]; 9.76% in [8]; -3.15% in [9].
Regarding `O=C(Nc1cccc(CN2CCOC2=O)c1)N1CCSCC1`, the Percent Effect in test [1] was -1.53%; in test [2] it was 12.5%; in [3], -15.6%; in [4] it was 9.65%; in the test with Trypanosoma cruzi, 2.04%; in [5] it was 3.09%. Further, the Percent Effect is 23.3% in [6]; -2.05% in the test filed under Homo sapiens; 8.42% in test [7]; 15.4% in [8]; 83.9% in [9].
Consider `Cc1cnn(CC2CCCCN2C(=O)c2ccnc(N(C)C)c2)c1` (stereo unspecified), for which the Percent Effect was -4.87% in [1]; 10.4% in [2]; 2.75% in [3]; 9.97% in test [4]; -0.49% with Trypanosoma cruzi; 4.42% in test [5]. Moreover, the Percent Effect in [6] is 13.8%; in the test listed under Homo sapiens, 5.85%; in test [7] it was 2.86%; in [8] it was 9.41%; in test [9] it was -16.5%.
In the case of `CC(=O)N1CCN(S(=O)(=O)c2ccc(C)c(F)c2)CC1`, the Percent Effect was -4.54% in [1]; 10.5% in test [2]; 2.19% in [3]; -1.23% in test [4]; 5.75% in the test on Trypanosoma cruzi; 9.47% in [5]. In addition, the Percent Effect is 13.1% in test [6]; 12.6% in the test filed under Homo sapiens; 2.13% in [7]; 15.6% in [8]; -3.17% in test [9].
Consider `O=C(c1cccnc1)N1CCC2(CC1)CCN(c1ccsc1)C2=O`, for which the Percent Effect in [1] was -4.05%; in [2], -2.6%; in test [3] it was 1.54%; in test [4] it was -7.82%; in the test with Trypanosoma cruzi it was -1.28%; in [5], -4.52%. Besides, the Percent Effect was 12% in test [6]; -7.6% in the test filed under Homo sapiens; -5.29% in test [7]; -6.41% in test [8]; 0.0389% in test [9].
For `CC(=O)N(Cc1noc(C)n1)C1CCN(Cc2ccccc2C#N)C1` (stereo unspecified), the Percent Effect in test [1] was -1.89%; in test [2], 3.8%; in test [3] it was 1.41%; in test [4], 1.68%; in the test with Trypanosoma cruzi, 1.74%; in test [5] it was 5.38%. Also, the Percent Effect is 6.17% in test [6]; -5.16% in the test listed under Homo sapiens; 0% in test [7]; 5.06% in [8]; 0.362% in test [9].
Take `CC(C)S(=O)(=O)NCC1CCCN(C(=O)c2cccnc2)C1` (stereo unspecified): the Percent Effect in [1] was -1.12%; in test [2], 11%; in test [3], -1.03%; in test [4] it was -2.93%; with Trypanosoma cruzi, -3.53%; in test [5], 0.455%. Moreover, the Percent Effect in [6] was 21.3%; in the test listed under Homo sapiens, 15%; in test [7] it was 3.23%; in test [8], 10%; in [9], -3.28%.
For the compound `COC(=O)c1cccc(NS(=O)(=O)c2cnc(NC(C)=O)s2)c1`, the Percent Effect was 1.56% in [1]; 6.67% in test [2]; -2.6% in test [3]; 1.81% in test [4]; -6.09% with Trypanosoma cruzi; -8.63% in test [5]. Besides, the Percent Effect in test [6] is 17.4%; in the test listed under Homo sapiens, -6.95%; in test [7] it was 3.17%; in test [8] it was 0%; in [9], -6.88%.
As for `Cc1ccc([C@]2(O)CC[C@H]3CN(Cc4cc(C)c(O)c(C)c4)C[C@H]32)nc1`, the Percent Effect in [1] is -2.94%; in [2], 6.76%; in test [3], 23.7%; in test [4] it was 8.26%; in the test on Trypanosoma cruzi it was -2.37%; in test [5], -5.34%. Besides, the Percent Effect in test [6] was 8.58%; in the test filed under Homo sapiens it was 11.6%; in [7], 0%; in test [8] it was 6.49%; in [9], -9.68%.

These data come from ChEMBL document CHEMBL3988442, “University of Dundee, Small-Polar-MMV Screening Library” (2021).
